# Columns and labels:
# Assay in all cases: DAPPL (digital affinity profiling via proximity ligation, sequencing); 10 mM Tris-HCl pH 7.5, 50 mM NaCl, 1 mM DTT, 4% glycerol, room temperature, 30 min; GST-TFs on glutathione beads, 16-mer random dsDNA library, 0.1% formaldehyde crosslink after washing; high values mean tight binding
# [1] = molecular target: T1, FLI1 (Homo sapiens, UniProt Q01543 1-452); details: protein: recombinant; tags: N-terminal GST; dsDNA, one strand shown
# T1 sequence: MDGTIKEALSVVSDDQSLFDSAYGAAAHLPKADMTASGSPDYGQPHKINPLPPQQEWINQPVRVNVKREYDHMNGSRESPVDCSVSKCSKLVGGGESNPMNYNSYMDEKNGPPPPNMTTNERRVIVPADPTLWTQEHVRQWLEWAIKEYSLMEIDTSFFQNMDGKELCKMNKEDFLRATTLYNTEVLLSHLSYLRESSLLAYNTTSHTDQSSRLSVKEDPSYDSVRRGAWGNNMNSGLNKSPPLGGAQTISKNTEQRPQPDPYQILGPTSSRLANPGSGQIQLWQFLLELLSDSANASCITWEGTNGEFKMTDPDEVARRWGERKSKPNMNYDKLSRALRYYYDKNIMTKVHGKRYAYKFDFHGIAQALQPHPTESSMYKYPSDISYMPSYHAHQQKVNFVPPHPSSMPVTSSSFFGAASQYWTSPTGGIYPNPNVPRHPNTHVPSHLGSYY
# Method in brief: (§1)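 Human transcription factors fused to GST were expressed in yeast, captured on glutathione beads, given DNA barcodes and pooled with a GST-only negative control. Pools were incubated with 200 nmole of a 16-mer random double-stranded DNA library in Tris/NaCl/DTT/glycerol buffer at room temperature for 30 min. They were then washed, crosslinked with 0.1% formaldehyde, proximity-ligated (BsaI/T4 ligase, 1 h, 37 °C), PCR-amplified and sequenced on an Illumina NextSeq500. Binding signal is each 6-mer's read frequency for a factor divided by its frequency for the GST control.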
# [2] = molecular target: T2, ELK1 (Homo sapiens, UniProt P19419 1-428); details: protein: recombinant; tags: N-terminal GST; dsDNA, one strand shown
# T2 sequence: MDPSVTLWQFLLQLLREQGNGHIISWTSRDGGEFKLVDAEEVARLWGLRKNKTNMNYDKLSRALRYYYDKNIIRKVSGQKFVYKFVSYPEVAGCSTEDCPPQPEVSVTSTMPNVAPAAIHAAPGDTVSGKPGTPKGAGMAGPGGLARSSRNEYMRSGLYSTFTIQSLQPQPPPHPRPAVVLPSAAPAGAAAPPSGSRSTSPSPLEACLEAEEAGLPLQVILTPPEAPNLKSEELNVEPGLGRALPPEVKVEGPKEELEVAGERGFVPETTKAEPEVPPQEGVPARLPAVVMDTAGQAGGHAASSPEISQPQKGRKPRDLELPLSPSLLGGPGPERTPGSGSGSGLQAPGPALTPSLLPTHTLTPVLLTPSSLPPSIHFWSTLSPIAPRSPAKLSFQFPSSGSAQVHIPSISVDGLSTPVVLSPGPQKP
# Method in brief: as §1
# [3] = molecular target: T3, GABPA (Homo sapiens, UniProt Q06546 1-454); details: protein: recombinant; tags: N-terminal GST; dsDNA, one strand shown
# T3 sequence: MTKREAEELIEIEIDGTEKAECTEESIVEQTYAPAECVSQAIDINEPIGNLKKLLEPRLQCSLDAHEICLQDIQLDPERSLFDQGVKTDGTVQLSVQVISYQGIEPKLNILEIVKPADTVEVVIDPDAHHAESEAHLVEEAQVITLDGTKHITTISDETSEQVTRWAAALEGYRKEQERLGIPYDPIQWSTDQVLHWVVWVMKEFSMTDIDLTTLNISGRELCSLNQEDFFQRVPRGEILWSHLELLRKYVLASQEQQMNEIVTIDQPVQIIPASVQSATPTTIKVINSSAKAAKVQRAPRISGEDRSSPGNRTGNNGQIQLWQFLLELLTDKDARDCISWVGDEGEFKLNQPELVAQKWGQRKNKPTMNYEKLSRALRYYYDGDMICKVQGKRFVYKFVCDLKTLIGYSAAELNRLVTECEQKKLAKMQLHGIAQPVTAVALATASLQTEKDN
# Method in brief: as §1
# [4] = molecular target: T4, ERG (Homo sapiens, UniProt P11308 1-479); details: protein: recombinant; tags: N-terminal GST; dsDNA, one strand shown
# T4 sequence: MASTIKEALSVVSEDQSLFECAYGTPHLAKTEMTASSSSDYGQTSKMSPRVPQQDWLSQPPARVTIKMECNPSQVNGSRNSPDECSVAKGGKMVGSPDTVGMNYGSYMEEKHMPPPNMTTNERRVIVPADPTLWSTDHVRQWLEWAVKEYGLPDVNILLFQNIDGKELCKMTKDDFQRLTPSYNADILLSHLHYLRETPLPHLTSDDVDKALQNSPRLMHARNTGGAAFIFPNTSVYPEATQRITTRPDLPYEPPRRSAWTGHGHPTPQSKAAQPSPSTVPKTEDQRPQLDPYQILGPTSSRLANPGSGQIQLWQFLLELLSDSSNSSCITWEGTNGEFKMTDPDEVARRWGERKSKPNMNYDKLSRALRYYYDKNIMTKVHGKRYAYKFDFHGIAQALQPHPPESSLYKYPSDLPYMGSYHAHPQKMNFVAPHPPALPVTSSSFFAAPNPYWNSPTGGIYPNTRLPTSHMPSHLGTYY
# Method in brief: as §1
# [5] = molecular target: ELF1 (Homo sapiens, UniProt P32519 1-619); details: protein: recombinant; tags: N-terminal GST; dsDNA, one strand shown
# ELF1, sequence (P32519 whole entry): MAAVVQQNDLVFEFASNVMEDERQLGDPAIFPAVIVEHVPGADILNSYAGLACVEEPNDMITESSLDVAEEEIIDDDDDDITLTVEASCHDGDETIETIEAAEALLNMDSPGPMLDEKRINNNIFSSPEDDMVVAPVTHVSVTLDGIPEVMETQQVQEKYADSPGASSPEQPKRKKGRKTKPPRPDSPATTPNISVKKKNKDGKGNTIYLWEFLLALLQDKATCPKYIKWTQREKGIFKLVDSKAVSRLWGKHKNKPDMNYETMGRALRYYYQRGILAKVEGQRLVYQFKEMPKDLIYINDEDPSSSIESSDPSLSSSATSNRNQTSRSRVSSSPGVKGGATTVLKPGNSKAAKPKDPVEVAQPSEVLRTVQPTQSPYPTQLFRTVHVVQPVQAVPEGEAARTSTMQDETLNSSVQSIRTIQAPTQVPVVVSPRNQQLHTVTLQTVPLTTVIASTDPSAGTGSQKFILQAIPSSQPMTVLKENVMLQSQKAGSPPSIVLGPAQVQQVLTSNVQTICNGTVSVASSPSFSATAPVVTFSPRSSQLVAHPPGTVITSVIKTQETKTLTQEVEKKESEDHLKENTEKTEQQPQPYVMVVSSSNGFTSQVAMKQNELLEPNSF
# Method in brief: as §1
# [6] = molecular target: T5, EHF (Homo sapiens, UniProt Q9NZC4 1-300); details: protein: recombinant; tags: N-terminal GST; dsDNA, one strand shown
# T5 sequence: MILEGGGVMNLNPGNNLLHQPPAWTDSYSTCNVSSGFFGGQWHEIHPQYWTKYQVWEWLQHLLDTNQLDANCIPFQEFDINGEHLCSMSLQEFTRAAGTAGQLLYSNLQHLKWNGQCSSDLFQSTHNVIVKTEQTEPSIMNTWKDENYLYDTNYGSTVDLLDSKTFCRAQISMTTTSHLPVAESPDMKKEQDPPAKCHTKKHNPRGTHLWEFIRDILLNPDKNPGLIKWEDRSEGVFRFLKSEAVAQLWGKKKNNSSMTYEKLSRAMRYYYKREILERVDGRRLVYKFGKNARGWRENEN
# Method in brief: as §1
# [7] = molecular target: SPI1 (Homo sapiens, UniProt P17947 1-270); details: protein: recombinant; tags: N-terminal GST; dsDNA, one strand shown
# Method in brief: as §1
# [8] = molecular target: SPIB (Homo sapiens, UniProt Q01892 1-262); details: protein: recombinant; tags: N-terminal GST; dsDNA, one strand shown
# SPIB, sequence (Q01892 whole entry): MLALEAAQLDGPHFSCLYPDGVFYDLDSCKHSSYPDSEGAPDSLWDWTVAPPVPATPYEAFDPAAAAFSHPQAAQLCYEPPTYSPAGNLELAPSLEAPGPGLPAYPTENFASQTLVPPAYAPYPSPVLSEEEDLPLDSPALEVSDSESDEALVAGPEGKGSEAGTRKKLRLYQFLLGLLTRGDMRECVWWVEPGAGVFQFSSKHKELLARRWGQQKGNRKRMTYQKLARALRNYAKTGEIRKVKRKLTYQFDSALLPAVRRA
# Method in brief: as §1
# [9] = molecular target: T6, ELK3 (Homo sapiens, UniProt P41970 1-407); details: protein: recombinant; tags: N-terminal GST; dsDNA, one strand shown
# T6 sequence: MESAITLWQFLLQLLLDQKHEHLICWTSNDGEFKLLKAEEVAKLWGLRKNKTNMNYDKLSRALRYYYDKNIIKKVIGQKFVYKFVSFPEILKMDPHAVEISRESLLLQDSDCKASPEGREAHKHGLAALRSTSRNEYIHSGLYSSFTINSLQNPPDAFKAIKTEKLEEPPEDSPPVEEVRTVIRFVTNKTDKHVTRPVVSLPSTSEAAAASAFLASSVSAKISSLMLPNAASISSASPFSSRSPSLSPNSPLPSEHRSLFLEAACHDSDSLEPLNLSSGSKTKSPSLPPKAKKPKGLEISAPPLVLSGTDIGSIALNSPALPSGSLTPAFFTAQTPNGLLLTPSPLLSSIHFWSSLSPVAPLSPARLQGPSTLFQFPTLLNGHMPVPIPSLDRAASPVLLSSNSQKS
# Method in brief: as §1
# [10] = molecular target: T7, FEV (Homo sapiens, UniProt Q99581 1-238); details: protein: recombinant; tags: N-terminal GST; dsDNA, one strand shown
# T7 sequence: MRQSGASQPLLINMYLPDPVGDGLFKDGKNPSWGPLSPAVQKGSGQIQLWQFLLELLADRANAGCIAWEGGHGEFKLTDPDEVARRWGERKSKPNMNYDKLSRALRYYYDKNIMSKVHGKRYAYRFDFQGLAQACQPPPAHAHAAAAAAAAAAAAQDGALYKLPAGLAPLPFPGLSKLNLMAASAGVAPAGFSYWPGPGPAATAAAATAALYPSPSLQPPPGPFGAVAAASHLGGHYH
# Method in brief: as §1
# [11] = molecular target: ETV5 (Homo sapiens, UniProt P41161 1-510); details: protein: recombinant; tags: N-terminal GST; dsDNA, one strand shown
# ETV5, sequence (P41161 whole entry): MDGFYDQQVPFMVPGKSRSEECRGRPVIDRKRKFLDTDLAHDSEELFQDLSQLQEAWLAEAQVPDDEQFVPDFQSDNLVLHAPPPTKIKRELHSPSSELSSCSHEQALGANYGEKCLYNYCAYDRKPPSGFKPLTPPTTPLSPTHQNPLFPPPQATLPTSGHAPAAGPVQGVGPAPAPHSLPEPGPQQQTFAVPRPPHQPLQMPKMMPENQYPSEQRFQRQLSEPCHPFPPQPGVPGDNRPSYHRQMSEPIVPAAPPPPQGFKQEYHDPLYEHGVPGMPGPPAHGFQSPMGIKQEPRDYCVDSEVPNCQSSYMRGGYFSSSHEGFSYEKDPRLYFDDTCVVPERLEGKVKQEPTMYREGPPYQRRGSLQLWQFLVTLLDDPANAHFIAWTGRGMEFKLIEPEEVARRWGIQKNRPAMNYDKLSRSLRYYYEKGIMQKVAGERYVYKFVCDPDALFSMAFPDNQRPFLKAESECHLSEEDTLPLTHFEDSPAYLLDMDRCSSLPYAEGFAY
# Method in brief: as §1
# [12] = molecular target: HSF1 (Homo sapiens, UniProt Q00613 1-529); details: protein: recombinant; tags: N-terminal GST; chain copies: 3; dsDNA, one strand shown
# HSF1, sequence (Q00613 whole entry): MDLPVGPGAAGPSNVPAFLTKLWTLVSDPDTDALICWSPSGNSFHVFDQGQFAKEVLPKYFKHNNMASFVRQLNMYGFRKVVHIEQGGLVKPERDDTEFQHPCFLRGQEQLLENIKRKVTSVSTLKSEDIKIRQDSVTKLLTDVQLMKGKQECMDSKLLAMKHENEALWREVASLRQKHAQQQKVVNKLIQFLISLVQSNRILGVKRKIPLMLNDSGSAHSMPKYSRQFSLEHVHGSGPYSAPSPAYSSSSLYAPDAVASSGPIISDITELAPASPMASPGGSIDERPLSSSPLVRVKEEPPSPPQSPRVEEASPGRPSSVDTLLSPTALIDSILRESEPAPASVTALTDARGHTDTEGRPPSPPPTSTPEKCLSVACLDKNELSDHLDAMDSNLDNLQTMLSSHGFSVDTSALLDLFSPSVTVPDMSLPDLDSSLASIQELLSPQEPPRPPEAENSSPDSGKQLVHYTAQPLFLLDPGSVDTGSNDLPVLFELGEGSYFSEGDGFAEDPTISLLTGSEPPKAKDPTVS
# Method in brief: as §1
# [13] = molecular target: T8, SPIC (Homo sapiens, UniProt Q8N5J4 1-248); details: protein: recombinant; tags: N-terminal GST; dsDNA, one strand shown
# T8 sequence: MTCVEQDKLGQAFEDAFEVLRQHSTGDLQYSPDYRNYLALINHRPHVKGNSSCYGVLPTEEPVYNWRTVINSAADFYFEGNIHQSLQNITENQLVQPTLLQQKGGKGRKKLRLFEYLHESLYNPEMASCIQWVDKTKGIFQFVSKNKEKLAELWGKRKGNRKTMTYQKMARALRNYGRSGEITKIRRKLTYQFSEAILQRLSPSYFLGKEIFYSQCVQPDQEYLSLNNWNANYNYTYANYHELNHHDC
# Method in brief: as §1
# [14] = molecular target: ELF4 (Homo sapiens, UniProt Q99607 1-663); details: protein: recombinant; tags: N-terminal GST; dsDNA, one strand shown
# ELF4, sequence (Q99607 whole entry): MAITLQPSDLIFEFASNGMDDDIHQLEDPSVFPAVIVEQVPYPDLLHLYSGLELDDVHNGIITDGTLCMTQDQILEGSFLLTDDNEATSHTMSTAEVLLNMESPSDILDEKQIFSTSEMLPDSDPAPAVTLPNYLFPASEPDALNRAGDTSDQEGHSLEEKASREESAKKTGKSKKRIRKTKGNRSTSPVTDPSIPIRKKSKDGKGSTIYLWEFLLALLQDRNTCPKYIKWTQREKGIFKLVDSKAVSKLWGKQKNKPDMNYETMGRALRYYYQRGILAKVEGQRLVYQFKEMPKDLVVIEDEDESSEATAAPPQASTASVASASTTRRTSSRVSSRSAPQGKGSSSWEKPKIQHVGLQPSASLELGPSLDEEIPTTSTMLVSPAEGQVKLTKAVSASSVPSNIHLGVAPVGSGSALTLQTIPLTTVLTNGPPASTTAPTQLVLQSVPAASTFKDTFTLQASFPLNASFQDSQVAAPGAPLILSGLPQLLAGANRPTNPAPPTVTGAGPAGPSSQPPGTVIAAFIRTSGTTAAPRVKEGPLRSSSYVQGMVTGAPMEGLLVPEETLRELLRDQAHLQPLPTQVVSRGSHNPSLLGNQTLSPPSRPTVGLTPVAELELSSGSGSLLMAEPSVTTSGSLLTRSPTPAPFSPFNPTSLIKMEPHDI
# Method in brief: as §1
# [15] = molecular target: T9, ELK4 (Homo sapiens, UniProt P28324-2 1-405); details: protein: recombinant; tags: N-terminal GST; dsDNA, one strand shown
# T9 sequence: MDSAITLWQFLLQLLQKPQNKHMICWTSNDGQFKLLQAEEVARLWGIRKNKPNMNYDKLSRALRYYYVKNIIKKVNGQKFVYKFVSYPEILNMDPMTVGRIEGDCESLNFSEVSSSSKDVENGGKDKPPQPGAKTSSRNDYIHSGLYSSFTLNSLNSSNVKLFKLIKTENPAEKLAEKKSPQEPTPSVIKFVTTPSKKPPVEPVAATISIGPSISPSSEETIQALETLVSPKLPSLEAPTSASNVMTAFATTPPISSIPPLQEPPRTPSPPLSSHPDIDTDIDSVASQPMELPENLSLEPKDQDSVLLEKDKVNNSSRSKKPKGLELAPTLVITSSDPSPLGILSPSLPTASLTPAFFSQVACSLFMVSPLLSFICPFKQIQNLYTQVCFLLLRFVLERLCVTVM
# Method in brief: as §1
# [16] = molecular target: T10, ETV2 (Homo sapiens, UniProt O00321 1-342); details: protein: recombinant; tags: N-terminal GST; dsDNA, one strand shown
# T10 sequence: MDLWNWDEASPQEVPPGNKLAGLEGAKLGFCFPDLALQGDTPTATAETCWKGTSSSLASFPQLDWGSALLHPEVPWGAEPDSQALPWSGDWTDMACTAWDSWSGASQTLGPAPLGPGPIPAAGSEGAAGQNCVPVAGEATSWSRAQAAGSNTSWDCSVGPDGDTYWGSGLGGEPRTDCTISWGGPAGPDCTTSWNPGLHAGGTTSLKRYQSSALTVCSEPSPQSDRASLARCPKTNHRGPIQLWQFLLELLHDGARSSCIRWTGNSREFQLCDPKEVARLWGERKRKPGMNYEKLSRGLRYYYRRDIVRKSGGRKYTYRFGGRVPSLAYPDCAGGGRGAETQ
# Method in brief: as §1
# [17] = molecular target: T11, ELF3 (Homo sapiens, UniProt P78545 1-371); details: protein: recombinant; tags: N-terminal GST; dsDNA, one strand shown
# T11 sequence: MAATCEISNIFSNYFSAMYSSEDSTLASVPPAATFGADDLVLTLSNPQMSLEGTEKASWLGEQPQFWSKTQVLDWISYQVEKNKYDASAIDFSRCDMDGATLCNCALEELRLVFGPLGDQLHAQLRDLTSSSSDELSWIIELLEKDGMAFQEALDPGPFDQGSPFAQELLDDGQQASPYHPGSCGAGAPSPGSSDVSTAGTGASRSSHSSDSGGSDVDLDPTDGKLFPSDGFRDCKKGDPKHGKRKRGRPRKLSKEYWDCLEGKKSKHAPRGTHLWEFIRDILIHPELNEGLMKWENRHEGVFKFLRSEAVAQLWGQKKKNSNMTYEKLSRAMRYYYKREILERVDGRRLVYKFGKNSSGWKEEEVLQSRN
# Method in brief: as §1
# [18] = molecular target: CRX (Homo sapiens, UniProt O43186 1-299); details: protein: recombinant; tags: N-terminal GST; dsDNA, one strand shown
# CRX, sequence (O43186 whole entry): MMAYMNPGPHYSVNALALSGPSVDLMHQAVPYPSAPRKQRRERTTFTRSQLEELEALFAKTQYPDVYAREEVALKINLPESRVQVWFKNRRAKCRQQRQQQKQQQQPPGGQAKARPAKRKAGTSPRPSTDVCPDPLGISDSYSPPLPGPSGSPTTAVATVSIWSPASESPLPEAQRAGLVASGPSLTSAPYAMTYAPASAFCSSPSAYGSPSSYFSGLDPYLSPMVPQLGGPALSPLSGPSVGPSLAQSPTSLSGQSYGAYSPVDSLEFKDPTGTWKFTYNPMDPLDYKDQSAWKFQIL
# Method in brief: as §1
# [19] = molecular target: ETV1 (Homo sapiens, UniProt P50549 1-477); details: protein: recombinant; tags: N-terminal GST; dsDNA, one strand shown
# ETV1, sequence (P50549 whole entry): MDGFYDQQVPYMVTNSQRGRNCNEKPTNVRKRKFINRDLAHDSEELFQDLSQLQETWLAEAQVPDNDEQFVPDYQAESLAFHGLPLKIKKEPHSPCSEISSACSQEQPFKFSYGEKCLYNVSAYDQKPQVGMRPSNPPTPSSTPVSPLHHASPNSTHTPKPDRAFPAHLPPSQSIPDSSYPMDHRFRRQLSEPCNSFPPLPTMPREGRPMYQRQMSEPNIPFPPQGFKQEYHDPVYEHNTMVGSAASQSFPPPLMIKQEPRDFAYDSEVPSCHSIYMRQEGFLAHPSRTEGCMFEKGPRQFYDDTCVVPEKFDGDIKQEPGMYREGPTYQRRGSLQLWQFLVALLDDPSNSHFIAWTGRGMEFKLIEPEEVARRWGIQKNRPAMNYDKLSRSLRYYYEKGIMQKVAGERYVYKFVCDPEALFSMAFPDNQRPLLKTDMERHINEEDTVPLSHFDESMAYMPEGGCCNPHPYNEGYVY
# Method in brief: as §1
sequence,measurement,setting,value
TTCGCC,binding signal,[1],"1.26 fold enrichment (6-mer frequency, TF over GST control)"
same,binding signal,[2],"1.28 fold enrichment (6-mer frequency, TF over GST control)"
same,binding signal,[3],"1.2 fold enrichment (6-mer frequency, TF over GST control)"
same,binding signal,[4],"1.15 fold enrichment (6-mer frequency, TF over GST control)"
same,binding signal,[5],"1.15 fold enrichment (6-mer frequency, TF over GST control)"
same,binding signal,[6],"1.11 fold enrichment (6-mer frequency, TF over GST control)"
same,binding signal,[7],"1.1 fold enrichment (6-mer frequency, TF over GST control)"
same,binding signal,[8],"1.14 fold enrichment (6-mer frequency, TF over GST control)"
same,binding signal,[9],"1.08 fold enrichment (6-mer frequency, TF over GST control)"
same,binding signal,[10],"1.19 fold enrichment (6-mer frequency, TF over GST control)"
same,binding signal,[11],"1.13 fold enrichment (6-mer frequency, TF over GST control)"
same,binding signal,[12],"1.14 fold enrichment (6-mer frequency, TF over GST control)"
same,binding signal,[13],"1.32 fold enrichment (6-mer frequency, TF over GST control)"
same,binding signal,[14],"1.05 fold enrichment (6-mer frequency, TF over GST control)"
same,binding signal,[15],"1.08 fold enrichment (6-mer frequency, TF over GST control)"
same,binding signal,[16],"1.1 fold enrichment (6-mer frequency, TF over GST control)"
same,binding signal,[17],"1.08 fold enrichment (6-mer frequency, TF over GST control)"
same,binding signal,[18],"1 fold enrichment (6-mer frequency, TF over GST control)"
same,binding signal,[19],"1.13 fold enrichment (6-mer frequency, TF over GST control)"

# From article PMC7862700, “An all-to-all approach to the identification of sequence-specific readers for epigenetic DNA modifications on cytosine”
